Source: PubChem BioAssay AID1259418 (Broad Institute, 2018)
About 840 (25%) of roughly 3,400 compounds were called active. Inconclusive results (about 11%) are left out. A selection follows. Measured potencies and affinities stand elsewhere. Unmarked numbers belong to inactive results.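 The calls were made as follows: active = fitted half-maximal concentration of signal decrease at or below twice the sample's top tested concentration; inconclusive = flat curve between -70 and -30 percent, or poor fit; inactive = flat within 30 percent, signal rise, or potency above limit.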

Experiment: T. gondii growth inhibition with IFN-gamma, dose response, cell-based, ME49Luc, HeLa, luciferase, 72 h (AID 1259418)
Conditions: T. gondii ME49Luc in IFN-y HeLa, hits give low values, -100% = high-dose IFN-γ control wells; at 19.5 µM unless noted

SMILES	max activity
CCOC(=O)C1CCCN(c2nc(-c3ccc(OC)cc3)nc3ccccc23)C1 (configuration not stated)	-19.8% [at 0.16 µM]
O=C(CC1N=C2c3ccccc3N=C(SCc3ccccc3F)N2C1=O)NCc1ccc(F)cc1 (configuration not stated)	15.6% [at 0.68 µM]
N#CCSC1=Nc2ccccc2C2=NC(CCC(=O)NCc3cccs3)C(=O)N12 (configuration not stated)	19.3% [at 1.35 µM]
O=C(CC1N=C2c3ccccc3N=C(SCc3ccccc3F)N2C1=O)NCc1ccccc1 (configuration not stated)	8.54% [at 0.16 µM]
CCOC(=O)CSC1=Nc2ccccc2C2=NC(CC(=O)NCc3cccs3)C(=O)N12 (configuration not stated)	29.5%
Cc1ccc(-c2coc(-c3ccc(NC(=O)NCCc4ccccc4)cc3)n2)cc1	19.3% [at 2.6 µM]
COc1ccc(-c2nc(Nc3cc(OC)cc(OC)c3)c3ccccc3n2)cc1	19% [at 5 µM]
COc1ccc(-c2nc(Nc3ccccc3F)c3ccccc3n2)cc1	11.7%
Clc1ccc(-c2nc(NC3CCCCC3)c3ccccc3n2)cc1	16.4%
Clc1ccc(-c2nc(NC3CCCCCC3)c3ccccc3n2)cc1	14.3% [at 10 µM]
COc1ccc(-c2nc(NC3CCCCCC3)c3ccccc3n2)cc1	19.2% [at 0.16 µM]
COc1ccc(-c2nc(NC3CCCCC3)c3ccccc3n2)cc1	-27.2% [at 5 µM]
COc1ccc(-c2nc(Nc3ccc(Cl)cc3C)c3ccccc3n2)cc1	-19.8% [at 10 µM]
Cc1cnc(N2CC[C@H]3CN(CC(=O)N(C)C)S(=O)(=O)[C@@H]3CC2)nc1	21.5%
O=C(CCc1ccc2nc(-c3ccccc3)[nH]c2c1)N1CCC(N2CCCCC2)CC1	57.7%
c1ccc(-n2ncc3c(NC4CCCCCCCCCCC4)ncnc32)cc1	53.5% [at 10 µM]
Cc1nc(-c2ccc(F)cc2)sc1-c1ccc(SCCN2CCCCC2)nn1	10.2% [at 0.16 µM]
Cc1ccc(Cn2c(=O)c3nn(C)cc3n3c(=O)n(Cc4nc(-c5cccc(C)c5)oc4C)nc23)cc1	8.72% [at 10 µM]
COc1ccc(-c2nc(N3CCN(c4cc(C)ccc4C)CC3)c3ccccc3n2)cc1	11.7% [at 0.68 µM]
Cc1ccc(CSC2=Nc3ccccc3C3=NC(CC(=O)NC4CCCCC4)C(=O)N23)cc1 (configuration not stated)	39.6%
O=C(CCC1N=C2c3ccccc3N=C(SCc3ccccc3F)N2C1=O)NC1CCCCC1 (configuration not stated)	96.1%

SMILES	max activity
O=C(CC1N=C2c3ccccc3N=C(SCc3ccccc3Cl)N2C1=O)NC1CCCCC1 (configuration not stated)	14%
O=C(CC1N=C2c3ccccc3N=C(SCc3cccc(Cl)c3)N2C1=O)NC1CCCCC1 (configuration not stated)	-15.8% [at 0.16 µM]
Cc1cccc(C(=O)N2CCC3(CC2)Nc2ccc(Cl)cc2-n2cccc23)c1	5.23%
COc1ccc(OC)c(NC(=O)Nc2ccc(-c3nc(-c4ccccc4)co3)cc2)c1	13.4% [at 0.68 µM]
COc1ccc(-c2nc(Nc3cccc(C(F)(F)F)c3)c3ccccc3n2)cc1	-7.84% [at 5 µM]
N#C[C@@H]1[C@@H](c2ccc(-c3cccnc3)cc2)[C@H](CO)N1C(=O)Nc1ccc(F)cc1	48.3% [at 10 µM]
CCOc1cccc(-c2noc(-c3nnn(Cc4nc(-c5ccc(C)cc5)oc4C)c3C)n2)c1	-11.7% [at 0.68 µM]
CN1C(=O)CCc2cc(NC(=O)c3cnccn3)ccc21	158% [at 10 µM]
COc1ccc(-c2nc(Nc3cc(Cl)ccc3OC)c3ccccc3n2)cc1	12.5% [at 0.68 µM]
Cc1ccc2c(c1)cc(S(=O)(=O)c1ccccc1)c(=O)n2CC(=O)NCC1CCCO1 (configuration not stated)	-10.7% [at 10 µM]
CCOc1ccccc1NC(=O)N1CCN(Cc2nc(-c3ccc(C)cc3)oc2C)CC1	-15.8%
COc1ccc(OC)c(CNc2nc(-c3ccc(Cl)cc3)nc3ccccc23)c1	14.3%
N#C[C@@H]1[C@@H](c2ccc(-c3cccc(F)c3)cc2)[C@H](CO)N1C(=O)NC1CCCC1	20.3% [at 10 µM]
N#C[C@H]1[C@@H](c2ccc(-c3cccc(F)c3)cc2)[C@@H](CO)N1C(=O)NC1CCCC1	14.8% [at 2.6 µM]
Cc1nc(-c2ccc(F)cc2)sc1-c1ccc(SCc2ccccc2)nn1	20.5% [at 10 µM]
COc1ccc(-c2nc(N3CCN(c4cc(Cl)ccc4C)CC3)c3ccccc3n2)cc1	23.2% [at 1.35 µM]
Cc1ccccc1-c1nc(CN2CCN(C(=O)NC3CCCCC3)CC2)c(C)o1	-12% [at 0.35 µM]
Cc1cccc(-c2nc(Cn3nnc(-c4nc(-c5ccc(C(F)(F)F)cc5)no4)c3C)c(C)o2)c1	-7.24% [at 0.16 µM]
Cc1ccc(C)c(N2CCN(c3nc(-c4ccc(Cl)cc4)nc4ccccc34)CC2)c1	16.9%
Cc1ccc(S(=O)(=O)N2CCC3(CC2)NCCN=C3NCc2ccc3c(c2)OCO3)c(C)c1	-18.3%
CC(C)Cc1ccc(S(=O)(=O)N2CCC3(CC2)NCCN=C3NCc2ccc3c(c2)OCO3)cc1	12.4% [at 10 µM]

SMILES	max activity
O=S(=O)(c1ccc2c(c1)CCCC2)N1CCC2(CC1)NCCN=C2NCc1ccc2c(c1)OCO2	10.2%
COc1ccccc1NC(=O)COc1nc(C)nc2ccccc12	14.7%
COc1ccc(S(=O)(=O)N2CCC[C@@H]2C(=O)NCCc2csc(C)n2)cc1OC	10.7% [at 10 µM]
O=C(Cc1ccccc1)N1CCC2(CC1)CC(N1CCCC1)CO2 (configuration not stated)	17.6% [at 2.6 µM]
CC(C)CCNC(=O)Cn1c(=O)c(S(=O)(=O)c2ccccc2)cc2ccccc21	-14% [at 0.16 µM]
CN1C(=O)CCc2cc(NC(=O)c3cccc(C(F)(F)F)c3)ccc21	6.55% [at 0.68 µM]
CCN1C(=O)CCc2cc(NC(=O)Cc3ccc(Cl)cc3)ccc21	8.3% [at 2.6 µM]
COc1cccc(CCC(=O)Nc2ccc3c(c2)CCC(=O)N3C)c1	3.19%
CCN1C(=O)CCc2cc(NC(=O)Cc3ccc(OC)cc3)ccc21	7.03% [at 2.6 µM]
CN1C(=O)CCc2cc(NC(=O)Cc3c(F)cccc3Cl)ccc21	-7.19% [at 5 µM]
CN1C(=O)CCc2cc(NC(=O)C3CC3)ccc21	-5.59% [at 0.16 µM]
COc1ccc(CC(=O)Nc2ccc3c(c2)CCC(=O)N3C)cc1Cl	7.75% [at 10 µM]
COCC(=O)Nc1ccc2c(c1)CCC(=O)N2C	6.56% [at 0.16 µM]
COc1cc(OC)c(NC(=O)Nc2ccc(-c3nc(-c4ccccc4)co3)cc2)cc1Cl	24.2%
CCOC(=O)CSc1nc(NCCc2ccc(OC)c(OC)c2)c2ccccc2n1	24.2% [at 0.68 µM]
Cc1ccc(-c2nc(CN3CCN(C(=O)Nc4ccccc4C(F)(F)F)CC3)c(C)o2)cc1	15.9% [at 0.16 µM]
O=C(Nc1ccc(-c2nc(-c3ccccc3)co2)cc1)c1ccc2c(c1)OCO2	22.1% [at 0.35 µM]
COc1ccc(OC)c(NC(=O)Nc2ccc(-c3nc(-c4ccc(C)cc4C)co3)cc2)c1	12.1% [at 0.35 µM]
COc1cccc(-c2nc3c(s2)CN(C(=O)Nc2ccc(Br)cc2)CC3)c1	6.77%
Cc1ccc(-c2nc(Cn3nnc(-c4nc(-c5ccc(OCC(C)C)cc5)no4)c3C)c(C)o2)cc1	21.2% [at 0.16 µM]
CCOC(=O)C1CCN(S(=O)(=O)c2cc(-c3nc(C(C)(C)C)cs3)cs2)CC1	7.71% [at 0.68 µM]

SMILES	max activity
CN1C(=O)CCc2cc(NC(=O)c3ccncc3)ccc21	-16.2% [at 2.6 µM]
CN1C(=O)CCc2cc(NC(=O)c3ccsc3)ccc21	74.1% [at 10 µM]
Cc1ccc(-c2coc(-c3ccc(NC(=O)c4ccc(Br)o4)cc3)n2)cc1	38% [at 2.6 µM]
O=C(Nc1ccc(-c2nc(-c3ccccc3)co2)cc1)Nc1cccc(F)c1	13.5%
Cc1nc(-c2ccc(F)cc2)sc1-c1ccc(SCCN2CCCCCC2)nn1	9.96%
COc1ccc(CC(=O)Nc2ccc(-c3nc(-c4ccc(C)cc4)co3)cc2)cc1	16.4% [at 0.35 µM]
COc1ccc(-c2ccc(OCCNC(=O)c3sc(-c4ccccc4)nc3C)nn2)cc1	13.2% [at 0.16 µM]
O[C@H](CNC[C@@H](O)[C@H]1CCc2cc(F)ccc2O1)[C@@H]1CCc2cc(F)ccc2O1	-7.92% [at 0.3 µM]
CNc1ncc(CN(C)C(=O)c2csc(C)n2)cn1	20.8%
Cc1ccc2c(c1)cc(S(=O)(=O)c1ccccc1)c(=O)n2CC(=O)NCc1ccccc1Cl	7.82% [at 0.68 µM]
O=C(NCCc1csc(-c2ccccc2)n1)[C@H]1CSCN1C(=O)Cc1cccs1	12.6%
COc1ccccc1NC(=O)Nc1ccc(-c2nc(-c3cc(C)ccc3C)co2)cc1	9.93% [at 0.16 µM]
Cc1ccc(-c2coc(-c3ccc(NC(=O)Nc4ccc(F)cc4F)cc3)n2)cc1	92.1%
O=C(Nc1ccc(-c2nc(-c3ccccc3)co2)cc1)Nc1cc(F)ccc1F	10.9% [at 2.6 µM]
Cc1ccc(C)c(-c2coc(-c3ccc(NC(=O)c4ccccc4)cc3)n2)c1	11.8% [at 2.6 µM]
COc1ccc(C(=O)Nc2ccc(-c3nc(-c4ccc(C)cc4C)co3)cc2)cc1OC	45%
COc1ccc(C)cc1NC(=O)Nc1ccc(-c2nc(-c3ccc(C)cc3C)co2)cc1	20.4%
COc1ccc(C(=O)Nc2ccc(-c3nc(-c4cc(C)ccc4C)co3)cc2)cc1OC	9.52% [at 0.35 µM]
COc1cc(C(=O)Nc2ccc(-c3nc(-c4ccc(C)cc4C)co3)cc2)cc(OC)c1OC	27.4% [at 5 µM]
